# Assay results published in the antibiotic and cytotoxicity screens of Wong et al. (2023).
# Hit rate of the full screen: of about 39,000 compounds, about 1,500 (3.8%) were called active. Only a selection was taken, and actives are over-represented in it overall.
# Tested on: HSkMC (human skeletal muscle cells)
# Assay: cytotoxicity call (relative viability < 0.9)
# Details: 10 µM
row,SMILES,cytotoxicity call
1,COc1cccc(NC(=O)N(C)C[C@H]2OCc3ccccc3-c3c(n(C)c4ccccc34)C(=O)N([C@@H](C)CO)C[C@H]2C)c1,inactive
2,O=C1O[C@H](c2ccccc2)[C@H](c2ccccc2)N2[C@H]1[C@@H](C(=O)O)[C@]1(C(=O)Nc3ccc(C#CC4=CCCCC4)cc31)[C@H]2c1ccccc1OCCO,inactive
3,C[C@@H]1CN([C@H](C)CO)C(=O)c2cc(NC(=O)Nc3ccc(C(F)(F)F)cc3)ccc2O[C@H]1CN(C)S(=O)(=O)c1ccc(F)cc1,active
4,Cc1cccc(S(=O)(=O)N2C[C@H](O)COC[C@H]3O[C@@H](CC(=O)NCCCN4CCOCC4)CC[C@@H]32)c1,inactive
5,Cc1nn(C)c(Cl)c1S(=O)(=O)NC(=O)[C@@]1(C)CCN1C(=O)c1ccccc1CCc1ccccc1,inactive
6,C[C@H](CO)N1C[C@H](C)[C@H](CN(C)C(=O)Nc2ccccc2C(F)(F)F)OCc2cnnn2CCCC1=O,inactive
7,C[C@@H]1CN([C@@H](C)CO)C(=O)c2cccc(NC(=O)c3nc4ccccc4s3)c2O[C@H]1CN(C)C(=O)Nc1ccc(C(F)(F)F)cc1,inactive
8,Cc1nnnn1CC(=O)Nc1ccc(F)cc1,inactive
9,C=CC[C@H](CC(=O)NCCO)C(=O)N[C@@H](COC(=O)[C@@H](CC=C)CC(=O)OC(C)(C)C)Cc1c[nH]c2ccccc12,inactive
10,C[C@@H]1CCCCO[C@@H](CN(C)C(=O)C2CCCCC2)[C@H](C)CN([C@@H](C)CO)C(=O)c2cc(NC(=O)Nc3ccccc3)ccc2O1,inactive
11,C[C@@H]1CCCCO[C@H](CN(C)C(=O)Nc2ccc3c(c2)OCO3)[C@@H](C)CN([C@@H](C)CO)C(=O)c2cc(NC(=O)CCC(F)(F)F)ccc2O1,inactive
12,C[C@@H]1CN([C@@H](C)CO)C(=O)Cc2cc(NC(=O)CCCCCC(=O)Nc3ccccc3N)ccc2O[C@@H]1CN(C)CC1CCCCC1,inactive
13,C[C@@H]1CN([C@H](C)CO)C(=O)c2cc(NC(=O)Nc3ccc(F)cc3)ccc2O[C@@H](C)CCCCO[C@H]1CN(C)Cc1ccccc1,active
14,CC1=C(C(=O)OCCN(Cc2ccccc2)c2ccccc2)[C@H](c2cccc([N+](=O)[O-])c2)C(P2(=O)OCC(C)(C)CO2)=C(C)N1,inactive
15,C[C@@H]1CCCCO[C@H](CN(C)Cc2ccc3c(c2)OCO3)[C@H](C)CN([C@H](C)CO)C(=O)c2cc(NC(=O)Nc3ccc4c(c3)OCO4)ccc2O1,inactive
16,COc1ccc(N(C(=O)CCl)[C@@H](C(=O)NCCc2ccccc2)c2ccc(Cl)s2)cc1Cl,active
17,CC(C)(C)c1ccc(C(=O)Nc2cccc(C(F)(F)F)c2)cc1,inactive
18,CO[C@H]1CN(C)C(=O)c2ccc(NC(=O)C3CCOCC3)cc2OC[C@H](C)N(Cc2cccnc2)C[C@@H]1C,inactive
19,COc1ccc(NC(=O)N(C)C[C@H]2OCCCC[C@@H](C)Oc3ccc(NC(=O)Nc4ccc5c(c4)OCO5)cc3C(=O)N([C@@H](C)CO)C[C@H]2C)cc1,inactive
20,C[C@H]1CN([C@@H](C)CO)C(=O)c2cc(Br)cnc2O[C@@H]1CN(C)S(C)(=O)=O,inactive
21,C[C@@H]1CN([C@@H](C)CO)C(=O)c2cc(NC(=O)Nc3ccc(C(F)(F)F)cc3)ccc2O[C@@H](C)CCCCO[C@H]1CN(C)C(=O)Nc1cccc2ccccc12,inactive

row,SMILES,cytotoxicity call
1,COCCNC(=O)C[C@@H]1CC[C@H]2[C@@H](COc3ccc(NC(=O)Nc4cccc(F)c4)cc3C(=O)N2C)O1,inactive
2,COC[C@@H]1CNN1C(=O)c1cc(C)oc1C,inactive
3,CN(C)CCCNC(=O)C[C@@H]1C=C[C@@H](NC(=O)Cc2cccnc2)[C@@H](CO)O1,inactive
4,COc1cccc(S(=O)(=O)N(C)C[C@H]2Oc3cc(Br)ccc3S(=O)(=O)N([C@@H](C)CO)C[C@H]2C)c1,inactive
5,C[C@@H]1CN([C@H](C)CO)C(=O)Cc2cc(NC(=O)Nc3ccc(F)cc3)ccc2O[C@H]1CN(C)Cc1ccc(-c2ccccc2)cc1,active
6,C[C@@H]1CN([C@@H](C)CO)S(=O)(=O)c2ccc(C#CCN(C)C)cc2O[C@@H]1CN(C)Cc1ccc2c(c1)OCO2,inactive
7,C[C@H]1CN([C@@H](C)CO)C(=O)Cc2cc(NC(=O)Cc3ccccc3)ccc2O[C@@H]1CN(C)Cc1ccc(Cl)c(Cl)c1,inactive
8,NC(=O)NCC#Cc1ccc2c(c1)[C@]1(C(=O)N2)[C@H](c2ccc(OCCO)cc2)N2[C@H](c3ccccc3)[C@H](c3ccccc3)OC(=O)[C@H]2[C@@H]1C(N)=O,inactive
9,COc1ccc(-c2ccc3c(c2)O[C@H](CN(C)CC2CCOCC2)[C@H](C)CN([C@H](C)CO)S3(=O)=O)cc1,inactive
10,O=C(C[C@H]1C[C@H]2c3cc(NC(=O)NC4CCCC4)ccc3O[C@H]2[C@H](CO)O1)NCCN1CCCCC1,inactive
11,C[C@@H]1CCCCO[C@@H](CN(C)Cc2ccc3c(c2)OCO3)[C@H](C)CN([C@@H](C)CO)C(=O)c2cc(NC(=O)Nc3cccc4ccccc34)ccc2O1,inactive
12,COc1ccccc1CN(C)C[C@H]1OCc2ccccc2-c2c(n(C)c3ccccc23)C(=O)N([C@H](C)CO)C[C@@H]1C,inactive
13,CO[C@H]1O[C@H](CO)[C@@H](OC(=O)Nc2cccc(F)c2)[C@@H]2OC(=O)[C@H](Cc3cccc(Br)c3)C/C=C/C[C@@H](Cc3cccc(Br)c3)C(=O)O[C@@H]12,inactive
14,C[C@H]1CN([C@@H](C)CO)C(=O)Cc2cc(NS(=O)(=O)c3ccc(Cl)cc3)ccc2O[C@@H]1CN(C)Cc1ccc(Cl)c(Cl)c1,inactive
15,CCN1CCO[C@@]2(O)C=CC(=O)C=C12,inactive
16,O=C(c1cc2n(n1)CCCO2)N1CC(O)C1,inactive
17,C[C@@H]1CN([C@@H](C)CO)C(=O)c2c(c3ccccc3n2C)-c2ccccc2CO[C@H]1CN(C)Cc1cccc(C(F)(F)F)c1,inactive
18,CCNC(=O)C[C@@H]1C=C[C@H](NC(=O)C2CCOCC2)[C@@H](CO)O1,inactive
19,C[C@@H]1CN([C@@H](C)CO)C(=O)c2c(c3ccccc3n2C)-c2ccccc2CO[C@@H]1CN(C)Cc1ccc(-c2ccccc2)cc1,active
20,COc1ccc2c3c([nH]c2c1)[C@H](CO)N(C[C@]13CN(CCc2ccccc2)C1)C(=O)CN1CCOCC1,inactive
21,C[C@H](CO)N1C[C@H](C)[C@H](CN(C)C(=O)NC2CCCCC2)Oc2cc(-c3cccnc3)ccc2S1(=O)=O,inactive

row,SMILES,cytotoxicity call
1,CC(C)CC#Cc1ccc2c(c1)O[C@@H](CN(C)C(=O)c1cnccn1)[C@@H](C)CN([C@H](C)CO)S2(=O)=O,inactive
2,C[C@H](CO)N1C[C@H](C)[C@H](CN(C)Cc2ccc(C(F)(F)F)cc2)Oc2ccc(NS(=O)(=O)c3ccc(Cl)cc3)cc2C1=O,active
3,C[C@H](CO)N1C[C@H](C)[C@@H](CN(C)Cc2ccc(F)cc2)Oc2cc(C#CC3CC3)ccc2S1(=O)=O,inactive
4,COc1ccc(NC(=O)N(C)C[C@@H]2Oc3ccc(NC(=O)CCCN(C)C)cc3CC(=O)N([C@H](C)CO)C[C@H]2C)cc1,inactive
5,C[C@H]1CN([C@@H](C)CO)C(=O)c2cccc(NS(=O)(=O)c3ccc(Cl)cc3)c2O[C@@H]1CN(C)C(=O)Nc1ccc(C(F)(F)F)cc1,inactive
6,Cc1nc(C)n(C(=O)N2CCOCC2)n1,inactive
7,Cc1ccc(S(=O)(=O)Nc2ccc3c(c2)C(=O)N([C@@H](C)CO)C[C@H](C)[C@@H](CN(C)Cc2ccc(Cl)c(Cl)c2)O3)cc1,active
8,C[C@@H]1CCCCO[C@@H](CN(C)Cc2ccc(C(=O)O)cc2)[C@@H](C)CN([C@@H](C)CO)C(=O)c2cc(NC(=O)Nc3ccc(C(F)(F)F)cc3)ccc2O1,inactive
9,Nc1ncnc2c1c(I)cn2[C@H]1O[C@@H](CO)[C@@H](O)[C@@H]1O,inactive
10,Cc1ccc(S(=O)(=O)Nc2ccc3c(c2)C(=O)N([C@@H](C)CO)C[C@@H](C)[C@@H](CN(C)Cc2ccc(C(F)(F)F)cc2)OCCCC[C@@H](C)O3)cc1,active
11,O=C(C[C@@H]1CC[C@@H]2[C@H](COC[C@H](O)CN2S(=O)(=O)c2ccccc2)O1)N[C@@H]1CCN(Cc2ccccc2)C1,inactive
12,COc1ccccc1C#Cc1ccc2c(c1)O[C@@H](CN(C)Cc1ccncc1)[C@H](C)CN([C@H](C)CO)S2(=O)=O,active
13,C[C@@H]1CN([C@@H](C)CO)C(=O)c2cc(NC(=O)CCCN(C)C)ccc2O[C@H]1CN(C)S(=O)(=O)c1ccc(Cl)cc1,inactive
14,Cc1ccc(S(=O)(=O)Nc2ccc3c(c2)CC(=O)N([C@@H](C)CO)C[C@@H](C)[C@@H](CN(C)Cc2ccc(Oc4ccccc4)cc2)O3)cc1,inactive
15,COc1ccc(S(=O)(=O)Nc2ccc3c(c2)CC(=O)N([C@H](C)CO)C[C@@H](C)[C@H](CN(C)C(=O)Nc2c(C)noc2C)O3)cc1,inactive
16,Cc1ccc(S(=O)(=O)Nc2ccc3c(c2)C(=O)N([C@@H](C)CO)C[C@H](C)[C@H](CN(C)S(=O)(=O)c2cn(C)cn2)O3)cc1,inactive
17,C[C@H]1CCCCO[C@H](CN(C)Cc2ccncc2)[C@@H](C)CN([C@@H](C)CO)C(=O)c2cc(NS(=O)(=O)c3ccc(Cl)cc3)ccc2O1,inactive
18,C[C@@H]1CCCCO[C@H](CN(C)C(=O)Nc2ccc(C(F)(F)F)cc2)[C@@H](C)CN([C@H](C)CO)C(=O)c2cc(NS(=O)(=O)c3ccccc3)ccc2O1,inactive
19,C[C@@H](NC(=O)C[C@@H]1CC[C@H](NC(=O)CN2CCOCC2)[C@H](CO)O1)c1ccccc1,inactive
20,C[C@H]1CCCCO[C@H](CN(C)Cc2ccccc2)[C@@H](C)CN([C@@H](C)CO)C(=O)c2cc(NC(=O)Nc3cccc4ccccc34)ccc2O1,active
